# Screening results (PubChem)
# KCNH2 3.1 inh: qHTS for Inhibitors of KCHN2 3.1: Mutant qHTS. Potassium voltage-gated channel subfamily H member 2, brain isoform KCNH2 3.1 (human). U2OS KCNH2 3.1, thallium flux FluxOr; hits give low values. activity change, % (tested at about 1.8 µM). actives 0.95% (n = 340,000). AID 720553, 2013;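 active = maximum activity change below -70%; inconclusive = maximum activity change from -70% to -50%; inactive = maximum activity change above -50%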;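 note: thallium influx rate constant from kinetic fluorescence after stimulation buffer; % is set by controls: 0 for no effect and ±100 for the full control effect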
#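 Virally transduced U2OS (3.1 isoform, 4 h infection in dark at RT) → overnight 37 C → FluxOr + Red40 in HBSS/HEPES, 45 min → stimulation buffer, 2 min kinetic read → rate constant vs DMSO controls.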
# TRPV1 ag: HTS Assay for Compounds that Act as Agonists of the Vanilloid Receptor 1 | Transient receptor potential cation channel subfamily V member 1 (Homo sapiens), Q8NER1 | TRPV1-expressing cells, Fluo-8 calcium influx, agonist mode | actives 0.19% (n = 320,000) | activation, % at 8.33 µM; in the data active = activation above about 80%; inconclusive = between about 30% and that limit; note: 0% is about no effect
# Target sequence (Q8NER1 whole entry, looked up): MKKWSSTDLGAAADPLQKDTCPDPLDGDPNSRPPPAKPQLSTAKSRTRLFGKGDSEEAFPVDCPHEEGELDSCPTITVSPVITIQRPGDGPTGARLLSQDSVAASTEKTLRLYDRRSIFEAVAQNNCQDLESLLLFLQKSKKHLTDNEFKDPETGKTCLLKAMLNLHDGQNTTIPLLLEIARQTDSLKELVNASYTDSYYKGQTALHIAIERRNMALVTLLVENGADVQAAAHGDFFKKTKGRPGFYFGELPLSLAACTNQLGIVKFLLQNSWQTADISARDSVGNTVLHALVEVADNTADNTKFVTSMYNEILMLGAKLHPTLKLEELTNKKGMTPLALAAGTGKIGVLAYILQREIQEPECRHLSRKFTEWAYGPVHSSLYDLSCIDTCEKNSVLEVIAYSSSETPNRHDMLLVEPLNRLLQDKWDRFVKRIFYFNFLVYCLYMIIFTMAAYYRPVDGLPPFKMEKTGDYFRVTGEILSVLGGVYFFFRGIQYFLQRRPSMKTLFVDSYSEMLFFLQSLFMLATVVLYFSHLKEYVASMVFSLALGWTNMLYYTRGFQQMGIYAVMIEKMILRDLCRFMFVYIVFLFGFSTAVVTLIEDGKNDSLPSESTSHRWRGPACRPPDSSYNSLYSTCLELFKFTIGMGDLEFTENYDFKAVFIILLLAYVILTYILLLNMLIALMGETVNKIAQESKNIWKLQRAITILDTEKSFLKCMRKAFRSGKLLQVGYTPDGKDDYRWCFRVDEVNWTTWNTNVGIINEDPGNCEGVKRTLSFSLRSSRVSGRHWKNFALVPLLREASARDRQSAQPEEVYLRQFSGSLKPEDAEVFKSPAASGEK
#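 Fluo-8 calcium influx in TRPV1-expressing cells, kinetic read (ex 480/em 520 nm). Compound added and read 3 min for agonist activity, followed by capsaicin at EC20 final and 2 min further read for enhancement.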
# TRPV1 potentiator: HTS Assay for Compounds that Act as Potentiators of the Vanilloid Receptor 1; potentiation, % at 8.33 µM; actives 0.02% (n = 320,000); TRPV1-expressing cells, Fluo-8 calcium influx, capsaicin EC20 potentiation; AID 540277, 2011; Transient receptor potential cation channel subfamily V member 1 (Homo sapiens), Q8NER1; in the data active = potentiation above about 80%; inconclusive = between about 30% and that limit; note: 0% is about no effect
#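 Fluo-8 calcium influx in TRPV1-expressing cells, kinetic read (ex 480/em 520 nm). Compound added and read 3 min for agonist activity, followed by capsaicin at EC20 final and 2 min further read for enhancement.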
# hERG WT inh: qHTS for Inhibitors of KCHN2 3.1: Wildtype qHTS; Voltage-gated inwardly rectifying potassium channel KCNH2 (Homo sapiens), Q12809; U2OS, BacMam KCNH2, thallium flux FluxOr; hits give low values; actives 0.37% (n = 340,000); AID 720551, 2013; activity change, % at 1.84 µM;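 active = maximum activity change below -70%; inconclusive = maximum activity change between -70% and -50%; inactive = maximum activity change above -50%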; note: % is set by controls: 0 for no effect and ±100 for the full control effect
#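 U2OS cells were transduced with wild-type KCNH2 virus (2.03 x 10^8 / mL) for 4 h at room temperature, then cultured overnight at 37 C. Thallium flux was read with FluxOr dye. Rate constants were normalized to DMSO controls.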
# Starred values were filed as active, the others as inactive; i = inactive; ? = inconclusive; nt = not tested or not shown; ! = not active in a repeat. Rows were chosen to be rich in hits. Some 1.3% of all compounds tested hit in one or more screens of this group.
SMILES,KCNH2 3.1 inh,TRPV1 ag,TRPV1 potentiator,hERG WT inh
COC(=O)C(CCCCNC(=O)c1ccc([N+](=O)[O-])cc1)NC(=O)c1ccc([N+](=O)[O-])cc1 (stereo unspecified),-92.9*,-1.8,-2.9,?
Oc1c(Cl)cc(Cl)cc1/C=N/Nc1ncc(Br)cn1,0.8,-1.5,-0.4,-9.5
CN1CCN(c2ccccc2NC(=O)c2cccc([N+](=O)[O-])c2)CC1,-47.7,-2.3,?,-18.1
CN(Cc1ccno1)Cc1cn(Cc2ccccc2)nc1-c1ccc2c(c1)OCO2,-94.9*,-4.3,7.4,-14.1
O=C(CSc1nnc(SCc2ccccc2)s1)NNC(=S)Nc1ccccc1,-1.4,-3.4,5.8,-85.4*
CC(C)Cc1nc(SCC(=O)NCC2CCCO2)c2c(=O)n(C)c(=O)n(C)c2n1 (stereo unspecified),-8.7,1.5,-14.0,-0.5
Cc1ccc(C(=O)COC(=O)CCN2C(=O)C3C4C=CC(C5CC45)C3C2=O)cc1 (stereo unspecified),4.9,-1.7,12.7,13.6
Cc1ccc(C2C3=C(CC(C)(C)CC3=O)OC3=C2C(=O)CC(C)(C)C3)cc1,-85.0*,-0.4,0.6,1.2
O=C(CCN1CCN(Cc2ccccc2)CC1)Nc1cccc(Br)c1,-5.2,9.2,-11.4,29.7
O=[N+]([O-])c1ccc2nc[nH]c2c1,-83.7*,nt,nt,-16.6
CCOC(=O)[C@H]1[C@H]2COc3ccc(OC)cc3[C@@H]2N2C(=O)c3cc(OC)ccc3NC(=O)[C@@]12C,1.2,97.1*,5.2,-1.2
N#Cc1ccc(C23CC4(C2)[C@H](CN(P(=O)(c2ccccc2)c2ccccc2)[C@@H]4c2ccccc2)C3c2ccc(Cl)nc2)cc1 (stereo partly specified),-32.9,3.4,-11.8,-12.5
O=C(Nc1nnc(S(=O)(=O)N2CCCCCC2)s1)c1ccccc1Cl,-76.2*,2.3,-10.8,-3.8
OCCN1CCN(c2nc(-c3ccccc3)c3cc(Br)ccc3n2)CC1,-71.4*,1.4,-17.5,-29.7
O=C(Nc1ccn(CCCN2CCN(c3ccccc3)CC2)c(=O)n1)OCc1ccccc1,-72.1*,nt,nt,42.4
CCCCn1c(O)c(/C=C/C=C/C=Nc2ccccc2)sc1=S,-39.6,3.7,6.6,-3.3
Cc1ccc2c(c1)C(=O)N1[C@H]3c4cc(Cl)ccc4OC[C@@H]3[C@H](c3ccccc3)[C@]1(C)C(=O)N2,-83.3*,nt,nt,-6.8
COc1ccc(C(=O)N/C(=C\c2ccc(-c3cccc([N+](=O)[O-])c3)o2)C(=O)NCCCN2CCOCC2)cc1,-6.3,nt,nt,8.4
CN1CCN(c2ccccc2NC(=O)c2cc(Br)ccc2Cl)CC1,-87.1*,6.1,-6.2,-23.0
CNCC(O)CN(c1ccccc1)c1ccccc1 (stereo unspecified),-81.3*,15.3,-4.3,5.4
CCc1nccn1S(=O)(=O)c1ccc2ccc(C)cc2c1,-71.2*,-1.5,7.1,7.0
CCCCCCCCCCOC(=O)Cn1c(COc2ccc(OC)cc2)[n+](C)c2ccccc21,-93.4*!,2.6,3.2,-116.4*!
O=C(CCc1nnc2ccc(NCc3ccccc3Cl)nn12)NC1CCCC1,6.5,0.4,6.4,-1.4
CN(Cc1cccs1)C(=O)COc1cccc(-n2cnnn2)c1,-14.7,-2.7,7.7,-78.3*
OC(CN1CCCCC1)CN(c1ccccc1)c1ccccc1 (stereo unspecified),-183.2*,3.0,-13.5,38.0
SMILES,KCNH2 3.1 inh,TRPV1 ag,TRPV1 potentiator,hERG WT inh
O=S(=O)(Cc1ccccc1Cl)c1ncn[nH]1,-156.4*,0.0,?,-129.8*
COc1cc(C(=O)NC(=S)Nc2ccc(NC(=O)c3ccco3)cc2)cc(OC)c1OC,-82.9*,-0.7,-0.7,1.4
CCOc1cc(/C=C2\CCCc3c2nc2ccccc2c3C(=O)O)ccc1OC,-10.0,80.9*,-6.0,3.1
O=C(Nc1ccc(F)cc1)C(c1ccccc1)N1CCN(S(=O)(=O)c2ccc3ccccc3c2)CC1 (stereo unspecified),-27.8,5.4,-8.5,3.7
CCOC(=O)[C@H]1[C@H]2COc3ccc(Br)cc3[C@@H]2N2C(=O)c3cc(Br)ccc3NC(=O)[C@@]12C,?,82.7*,24.7,-10.5
Cc1ccc(C(=O)NCC(=O)Nc2ccc(Cl)cc2)s1,4.3,nt,nt,-2.4
Cc1nn(C)c(C)c1NC(=S)Nc1ccc(S(=O)(=O)Nc2ncccn2)cc1,9.9,19.3,-10.9,30.3
CN1CCC(=O)N([C@H](CSc2ccccc2)Cc2ccccc2)CC1,nt,2.1,-1.9,nt
COc1ccccc1N1CCN(C(=O)NCc2cccc(C(F)(F)F)c2)CC1,-2.7,8.9,-2.7,-8.6
COc1ccc(-n2c(C)nc3cc(C(=O)NCCN4CCOCC4)ccc32)cc1,2.8,0.9,-1.0,-183.5*
Cc1cc(=O)c(C(=O)O)cn1Nc1ccc(F)cc1,-84.0*,1.2,3.4,17.2
O=[N+]([O-])c1cccc(COc2ccccc2CN2CCOCC2)c1,5.5,nt,nt,0.5
CC(=O)Nc1nc(C)c(Oc2ccc(C)cc2)c(=O)[nH]1,8.5,0.3,13.0,1.0
C[C@H]1C=C(C(=O)NCc2nc3ccccc3[nH]2)O[C@@H](OCCCCO)C1,-0.1,nt,nt,22.7
Cc1ccc(Nc2ccc(N3CCN(c4ccc([N+](=O)[O-])cc4)CC3)nn2)cc1,-108.9*,0.6,?,-85.5*
CCOc1ccc2nc(N(CCN(CC)CC)C(=O)/C=C/c3cccs3)sc2c1,-80.5*,-1.0,-26.1,?
CCOc1ccc(-c2cnc(NCc3cccc4ccccc34)n2CCOC)cc1,?,2.7,1.9,14.6
O=C(NCc1nc2ccccc2[nH]1)C1=C[C@@H](c2ccc(Br)cc2)C[C@@H](OCCCCO)O1,-88.7*,2.8,0.1,-35.2
N=c1n(CCN2CCCC2)c2ccccc2n1CC(O)c1ccc(Cl)c(Cl)c1 (stereo unspecified),-84.3*,5.5,-2.4,nt
CCC(C)Sc1ccc([C@H]2N[C@@](CC(C)C)(C(=O)OC)[C@H]3C(=O)N(CC)C(=O)[C@@H]23)cc1 (stereo partly specified),10.4,86.6*,1.9,3.2
Cc1ccc(SC[C@H](Cc2ccccc2)N2CCN(C)CCC2=O)cc1,?,19.5,-17.9,7.0
O=C(O)/C=C/c1ccc2c(-c3ccccc3)onc2c1,-12.2,0.0,16.6,-126.0*
COc1cc(OC)c2c(C)cc(=O)oc2c1C(CCN1CCN(c2ccccc2)CC1)c1ccc2c(c1)OCO2 (stereo unspecified),-102.8*,6.8,11.6,-91.6*
Cc1ccc(C(=O)Nc2ccccc2N2CCCCC2)cc1[N+](=O)[O-],-83.0*,15.4,0.5,-7.3
